According to PubChem BioAssay (NCATS):
Results filed as inconclusive are left out. Unless noted, calls follow the shape of the dose curve; as a rule, active = well fitted curve in either direction with a large enough effect (not every such curve was filed as active); inconclusive = small, poorly fitted or top-dose-only effect, or another doubt; inactive = flat fitted curve, though single readings scatter.

Columns and labels:
[1] = AP1 Signaling Pathway (AID 357); details: ME-180 AP-1-bla reporter, EGF-induced, beta-lactamase ratio, 5 h; at 17.2 µM (top of the series) unless noted;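 also: ME-180 reporter cells stimulated with EGF at its EC50 level; % is scaled to controls: 0 for no effect and ±100 for the full control effect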
Procedure, shortened: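 Cells are seeded overnight, exposed to compound titrations and an EC50 level of EGF for 5 hours at 37 °C, then loaded with CCF4 dye for 2.5 hours. Beta-lactamase activity under the AP-1 element is read as a blue/green ratio.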

[2] = Stat Signaling Pathway (AID 446); details: ME-180 (cervical carcinoma) SIE beta-lactamase reporter, IL-6 stimulated, 5 h; at 17.2 µM (top of the series) unless noted;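 also: ME-180 cervical cancer cells given 40 pM IL-6 alongside compound; SIE-controlled beta-lactamase reporter measured as 460/530 nm FRET emission ratio; % is scaled to controls: 0 for no effect and ±100 for the full control effect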
Procedure, shortened: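 FRET read-out (405 nm excitation, 460/530 nm emission) of a beta-lactamase reporter under a STAT-inducible element in ME-180 cervical carcinoma cells. Cells with compound receive 40 pM IL-6 for 5 h. Values are normalised to AC90 stimulation and AC90 JAK-inhibitor controls.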

[3] = biological target: Glucocorticoid receptor (Homo sapiens) (UniProt P04150); test: GR-GFP Redistribution (AID 450;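 active = compounds whose dose series gives a full or clear partial fitted curve of increased nuclear translocation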; also: potency is read from the fitted curve at half-maximal effect)
Glucocorticoid receptor (Homo sapiens), sequence (P04150 whole entry, looked up): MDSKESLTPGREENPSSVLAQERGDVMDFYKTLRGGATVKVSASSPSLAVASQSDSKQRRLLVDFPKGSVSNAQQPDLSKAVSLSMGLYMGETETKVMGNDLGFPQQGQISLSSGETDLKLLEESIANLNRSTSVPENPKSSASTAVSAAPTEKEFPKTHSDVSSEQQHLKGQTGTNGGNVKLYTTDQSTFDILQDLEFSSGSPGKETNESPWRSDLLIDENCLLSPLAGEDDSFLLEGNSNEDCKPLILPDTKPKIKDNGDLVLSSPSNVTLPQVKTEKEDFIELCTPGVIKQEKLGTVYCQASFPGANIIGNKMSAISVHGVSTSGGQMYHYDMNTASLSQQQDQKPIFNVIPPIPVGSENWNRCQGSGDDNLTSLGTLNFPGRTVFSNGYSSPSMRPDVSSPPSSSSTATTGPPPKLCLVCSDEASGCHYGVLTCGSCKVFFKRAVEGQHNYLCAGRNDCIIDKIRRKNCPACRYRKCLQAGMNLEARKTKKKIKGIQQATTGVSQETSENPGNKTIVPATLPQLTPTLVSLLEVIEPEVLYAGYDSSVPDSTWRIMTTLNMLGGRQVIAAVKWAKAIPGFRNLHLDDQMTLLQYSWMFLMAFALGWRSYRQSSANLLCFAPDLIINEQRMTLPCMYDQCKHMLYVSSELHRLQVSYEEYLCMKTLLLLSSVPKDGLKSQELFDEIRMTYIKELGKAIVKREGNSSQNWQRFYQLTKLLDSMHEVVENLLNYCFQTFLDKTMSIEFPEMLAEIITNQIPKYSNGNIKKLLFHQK

Cc1cc(N2C(=O)C(=O)/C(=C(/O)c3ccccc3)C2c2cccc(Br)c2)no1 (configuration not stated)
inactive: activity change, negative = inhibition [1] -11.1% | activity, negative = inhibition [2] -23.1% | Potency [3] > 20.6 µM

CCCOc1cc(CN2CCCCC2)cc(C(C)=O)c1
inactive: activity change, negative = inhibition [1] 27.9% | activity, negative = inhibition [2] 7.32% | Potency [3] > 20.6 µM

COc1cccc(C2=CC(c3ccc(N(C)C)cc3)n3nnnc3N2)c1 (configuration not stated)
inactive: activity change, negative = inhibition [1] -12.2% | activity, negative = inhibition [2] 14.4% | Potency [3] > 20.6 µM

Cc1nnc(C)n1/N=C/c1cc(Br)cc(Br)c1O
inactive: activity change, negative = inhibition [1] -5.92% | activity, negative = inhibition [2] -19.2% | Potency [3] > 20.6 µM

CC(=O)OCC(=O)[C@@]1(O)CC[C@H]2[C@@H]3CCC4=CC(=O)CC[C@]4(C)[C@H]3[C@@H](O)C[C@@]21C
inactive: activity change, negative = inhibition [1] 11.1% | activity, negative = inhibition [2] -11.6% | Potency [3] > 20.6 µM

Cc1cc(=O)oc2c(CN3CCC(C)CC3)c(O)c(Cl)cc12
inactive: activity change, negative = inhibition [1] 22.4% | activity, negative = inhibition [2] 7.86% | Potency [3] > 20.6 µM

CCN(CC)CCCn1c(C)cc2c(c1=O)C(c1ccc(OC)c(OC)c1OC)C(C#N)=C(N)O2 (configuration not stated)
inactive: activity change, negative = inhibition [1] 6.36% | activity, negative = inhibition [2] 10.3% | Potency [3] > 20.6 µM

CCOC(=O)C1=Nc2ccccc2C1=[N+]=[N-]
inactive: activity change, negative = inhibition [1] -19% | activity, negative = inhibition [2] -23.9% | Potency [3] > 20.6 µM

COC(=O)c1ccc(CSc2ncnc3c2sc2nc(N4CCOCC4)c4c(c23)CCCC4)o1
inactive: activity change, negative = inhibition [1] 20.1% | activity, negative = inhibition [2] 25.6% | Potency [3] > 20.6 µM

CCN(CC)Cc1cc(C(C)=O)ccc1OCC(C)C
inactive: activity change, negative = inhibition [1] 23.1% | activity, negative = inhibition [2] 13.1% | Potency [3] > 20.6 µM

COc1ccccc1C1C(C#N)=C(N)Oc2cc(C)n(Cc3ccccn3)c(=O)c21 (configuration not stated)
inactive: activity change, negative = inhibition [1] -12.5% | activity, negative = inhibition [2] -1.34% | Potency [3] > 20.6 µM

COc1ccc(CSC2=NCCN2)cc1Cl
inactive: activity change, negative = inhibition [1] 15.6% | activity, negative = inhibition [2] 8.84% | Potency [3] > 20.6 µM

COc1ccc(CCNc2oc(COc3ccccc3)nc2C#N)cc1
inactive: activity change, negative = inhibition [1] -23% | activity, negative = inhibition [2] -23.3% | Potency [3] > 20.6 µM

Cc1nn(C)cc1/C=N/n1nnnc1N
inactive: activity change, negative = inhibition [1] 0.525% | activity, negative = inhibition [2] -1.52% | Potency [3] > 20.6 µM

COc1ccc(N/C=C(\C#N)c2nc3ccccc3n2C)c(OC)c1
inactive: activity change, negative = inhibition [1] -21.3% | activity, negative = inhibition [2] -22% | Potency [3] > 20.6 µM

O=C1OC(Nc2ccc(Br)cc2F)c2ccccc21 (configuration not stated)
inactive: activity change, negative = inhibition [1] 0.165% | activity, negative = inhibition [2] 2.24% | Potency [3] > 20.6 µM

CCCCCn1c2nc3ccccc3nc2c2c(=O)n(CC(C)C)cnc21
inactive: activity change, negative = inhibition [1] 2.71% | activity, negative = inhibition [2] -12.9% | Potency [3] > 20.6 µM

CCOC(=O)/C=c1\s/c(=C(\C#N)C(=O)OCC)n(-c2ccccc2)c1=O
inactive: activity change, negative = inhibition [1] 2.08% | activity, negative = inhibition [2] -22.2% | Potency [3] > 20.6 µM

COc1ccc(NCc2cc3ccccc3[nH]c2=O)cc1
inactive: activity change, negative = inhibition [1] -1.34% | activity, negative = inhibition [2] 1.46% | Potency [3] > 20.6 µM

CCC(CC)c1nc2cc(OC)c(OC)cc2c(=O)o1
inactive: activity change, negative = inhibition [1] -1.43% | activity, negative = inhibition [2] -3.88% | Potency [3] > 20.6 µM

COC(=O)CN(c1nc(C)c(Cl)c(OC)n1)S(=O)(=O)c1ccc(C)cc1
inactive: activity change, negative = inhibition [1] 6.71% | activity, negative = inhibition [2] 3.43% | Potency [3] > 20.6 µM

CCOC(=O)c1[nH]c2ccc(OC)cc2c1NC(=O)CCN1CCc2ccccc2C1
inactive: activity change, negative = inhibition [1] -5.08% | activity, negative = inhibition [2] -3.49% | Potency [3] > 20.6 µM

CCCCCCOc1ccc(C(=O)n2cnc(N)n2)cc1
inactive: activity change, negative = inhibition [1] -12.8% | activity, negative = inhibition [2] 27.4% | Potency [3] > 20.6 µM

N#Cc1c(SCC(N)=O)nsc1SCc1ccc(Cl)cc1
inactive: activity change, negative = inhibition [1] -15.5% | activity, negative = inhibition [2] -18% | Potency [3] > 20.6 µM

COc1ccc(/C(O)=C2\C(=O)C(=O)N(c3cc(C)on3)C2c2ccccc2OC)cc1C (configuration not stated)
inactive: activity change, negative = inhibition [1] -17.1% | activity, negative = inhibition [2] -23.5% | Potency [3] > 20.6 µM

COc1ccc(C2NC(=O)NC(O)(C(F)(F)F)C2C(=O)c2ccc(F)cc2)cc1 (configuration not stated)
inactive: activity change, negative = inhibition [1] -8.86% | activity, negative = inhibition [2] -0.989% | Potency [3] > 20.6 µM

CN(CCOC(=O)c1cccc(Br)c1)C(C)(C)C
inactive: activity change, negative = inhibition [1] 9.82% | activity, negative = inhibition [2] 7.11% | Potency [3] > 20.6 µM

CN1CCN(CCC(=O)N2c3ccccc3Sc3ccc(Cl)cc32)CC1
inactive: activity change, negative = inhibition [1] 12.7% | activity, negative = inhibition [2] 6.36% | Potency [3] > 20.6 µM

C/C(=N\O)c1ccc2[nH]ccc2c1
inactive: activity change, negative = inhibition [1] 2.69% | activity, negative = inhibition [2] 13.9% | Potency [3] > 20.6 µM

Fc1ccccc1-c1nc(NCCCN2CCOCC2)c2ccccc2n1
inactive: activity change, negative = inhibition [1] 0.19% | activity, negative = inhibition [2] -7.69% | Potency [3] > 20.6 µM

Cc1ccc(SCc2c(C#N)c3ccccc3n2C)cc1
inactive: activity change, negative = inhibition [1] -29.6% | activity, negative = inhibition [2] -15.3% | Potency [3] > 20.6 µM

Cc1c(C)c2cc(Cl)c(O)c(CN3CCCC(C)C3)c2oc1=O (configuration not stated)
inactive: activity change, negative = inhibition [1] 14.1% | activity, negative = inhibition [2] -3.87% | Potency [3] > 20.6 µM

CCOC(=O)c1[nH]c2ccccc2c1N=C(C)N(CC)CC
inactive: activity change, negative = inhibition [1] 4.17% | activity, negative = inhibition [2] 5.19% | Potency [3] > 20.6 µM

Cc1nc2c(c(=O)n1CC1CCCO1)c1nc3ccccc3nc1n2Cc1ccc2c(c1)OCO2 (configuration not stated)
inactive: activity change, negative = inhibition [1] 1.65% | activity, negative = inhibition [2] -13.4% | Potency [3] > 20.6 µM

CCOc1ccc(-c2nn3c(-c4ccc(OC)cc4)nnc3s2)cc1
inactive: activity change, negative = inhibition [1] -1.24% | activity, negative = inhibition [2] 24.4% | Potency [3] > 20.6 µM

CC1(C)Cc2c(c(-c3ccco3)[nH]c(=O)c2C#N)CS1
inactive: activity change, negative = inhibition [1] -2.31% | activity, negative = inhibition [2] 11.6% | Potency [3] > 20.6 µM

CC(=O)c1cc(CN2CCCCC2)cc(OC(C)C)c1
inactive: activity change, negative = inhibition [1] 15.3% | activity, negative = inhibition [2] 13.1% | Potency [3] > 20.6 µM

Cc1ccc2nc(NCc3ccccc3)[nH]c2c1
inactive: activity change, negative = inhibition [1] 1.71% | activity, negative = inhibition [2] -9.23% | Potency [3] > 20.6 µM

CCOC(=O)C1=C(CSc2nc(-c3ccncc3)ccc2C#N)OC(N)=C(C#N)C1c1cccnc1 (configuration not stated)
inactive: activity change, negative = inhibition [1] 20.1% | activity, negative = inhibition [2] -14.4% | Potency [3] > 20.6 µM
